# MCF10A rerep: A quantitative high throughput screen for small molecules that induce DNA re-replication in MCF 10a normal breast cells | Potency, µM (doses to about 46.1 µM), for inactives: at the top dose activity, positive = re-replication, hits mostly activators | MCF 10A DNA re-replication, Hoechst nuclear intensity, 48 h | 350,000 tested, 2.9% active; note: potency is the fitted concentration of half-maximal effect; % of control where 0% means no effect; nearly all actives have a fitted effect of over 50% in size
# ASM inhibitor: Inhibitors of Secretory Acid Sphingomyelinase (S-ASM): qHTS; placental ASM, HMU-PC fluorogenic substrate, 60 min; Potency, µM (highest dose often 57.5 µM), for the others: at the highest dose activity change, negative = inhibition, actives largely listed as inhibitors; 340,000 tested, 0.006% active; Sphingomyelin phosphodiesterase (Homo sapiens), P17405; note: potency is the fitted concentration of half-maximal effect
# Target sequence (P17405 47-631 limits assumed): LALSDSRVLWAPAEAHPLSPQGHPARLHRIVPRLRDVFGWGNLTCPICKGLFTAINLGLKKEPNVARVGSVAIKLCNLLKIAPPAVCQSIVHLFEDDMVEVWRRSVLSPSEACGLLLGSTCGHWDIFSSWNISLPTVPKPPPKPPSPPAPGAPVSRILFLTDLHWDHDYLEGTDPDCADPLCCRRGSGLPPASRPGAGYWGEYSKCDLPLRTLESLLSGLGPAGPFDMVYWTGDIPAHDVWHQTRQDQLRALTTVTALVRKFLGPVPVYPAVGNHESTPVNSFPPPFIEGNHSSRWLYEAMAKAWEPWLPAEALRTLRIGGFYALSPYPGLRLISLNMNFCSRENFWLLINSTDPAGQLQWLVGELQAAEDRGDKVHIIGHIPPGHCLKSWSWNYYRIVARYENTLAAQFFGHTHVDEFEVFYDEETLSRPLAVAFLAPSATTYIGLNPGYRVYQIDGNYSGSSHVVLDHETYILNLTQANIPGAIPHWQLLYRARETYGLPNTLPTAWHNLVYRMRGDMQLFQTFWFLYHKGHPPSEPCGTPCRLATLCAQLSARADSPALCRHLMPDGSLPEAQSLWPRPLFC
#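 Fluorogenic HMU-PC substrate (9 uM final) is turned over by placental ASM in 60 min at 37 C after a 10 min compound preincubation. Reaction ended by alkaline stop (pH 10), with fluorescence read at 386/447 nm.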
# KB-3-1 tox: qHTS assay for MDR1-selective chemotherapeutics: Primary screen using the parental adenocarcinoma cell KB-3-1 | 400,000 tested, 1.4% active | Potency, µM (titrated, usually from 46.1 µM), actives largely listed as cytotoxic | KB-3-1 viability, CellTiter-Glo ATP luminescence, 72 h | AID 1347075, 2019; note: potency is the fitted concentration of half-maximal effect; % is set by controls: 0 for no effect and ±100 for the full control effect; nearly all actives have a fitted effect of over 60% in size
#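 Cells are dispensed, compounds pinned in, plates held at 37 °C for 72 h, then CellTiter-Glo is added and luminescence read after 10 minutes. Cell line: parental KB-3-1 in phenol-red-free DMEM, 10% FBS.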
# SW480 rerep: A quantitative high throughput screen for small molecules that induce DNA re-replication in SW480 colon adenocarcinoma cells. Potency, µM (highest dose often 46.1 µM), for the others: at the highest dose re-replication activation, actives largely listed as activators. SW480 DNA re-replication, Hoechst DNA content imaging, 48 h. 340,000 tested, 1.8% active. AID 624297, 2012; note: potency is the fitted concentration of half-maximal effect; % of control where 0% means no effect; nearly all actives have a fitted effect of over 55% in size
#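 Quantitative HTS format with DMSO vehicle controls; 48 hr drug incubation at 37 C, then 40 min Hoechst staining and scanning imager measurement at 405 nm excitation.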
# KB-V1 MDR tox: qHTS assay for MDR1-selective chemotherapeutics: Primary screen using the drug-selected MDR subline cells KB-V1; KB-V1 MDR cells viability, CellTiter-Glo, 72 h; AID 1347076, 2019; 400,000 tested, 3.4% active; Potency, µM (titrated, usually from 46.1 µM), actives largely listed as cytotoxic; note: potency is the fitted concentration of half-maximal effect; % is set by controls: 0 for no effect and ±100 for the full control effect; nearly all actives have a fitted effect of over 60% in size
#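 Compound-treated KB-V1 multidrug-resistant cells, 72 h, 37 degrees C; viability by CellTiter-Glo. Fitted qHTS curves give the values.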
# Giardia kill: Small Molecules that selectively kill Giardia lamblia: qHTS | Giardia lamblia trophozoite viability | activity change, % at 7.66 µM, hits read low | 340,000 tested, 0.15% active; in the data active = activity change below about -80%; inconclusive = between about -30% and that limit;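 note: parasites exposed to compound for two days anaerobically before the ATP read; % is set by controls: 0 for no effect and ±100 for the full control effect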
#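 Viability, read as ATP luminescence: trophozoites at 100 cells/well, compound added, 48 hrs anaerobic at 37 deg C, then 15-30 min room-temperature development before reading.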
# Starred values were filed as active, the others as inactive; i = inactive; u = inconclusive; x = no result given; [ ] = another dose, or the depositor's remark. An excerpt weighted towards active compounds, which were near 6.9% of everything screened. Unless noted, calls come from the whole dose curve; as a rule, active = well fitted curve in the direction sought with a large enough effect; inconclusive = small, poorly fitted or top-dose-only effect, or another doubt; inactive = no such curve, though single readings can be large; an effect the other way counts as inactive or inconclusive.
SMILES,MCF10A rerep,ASM inhibitor,KB-3-1 tox,SW480 rerep,KB-V1 MDR tox,Giardia kill
CN(N=O)c1ccc(/C=C2\C=Cc3ccccc32)cc1,x,x,u,x,i,x
CCOc1ccc(CC(=O)N/N=C(\C)c2cccnc2)cc1OCC,21µM*,0%,i,2%,i,8
Cc1cc(C)c2nccc(C)c2c1,x,x,i,x,i,x
CCOC(=O)COc1ccc2nsnc2c1Cl,18%,60%,i,11%,i,-2
COc1ccc(Nc2cc(C)c3cc(NC(=O)c4ccccc4Cl)ccc3n2)cc1,x,x,i,x,18µM*,x
CCOC(=O)c1c(C)[nH]c(C)c1S(=O)(=O)N(C)CC(=O)Nc1ccc(OC)cc1,x,x,i,x,i,x
C#CC[N+](C)(C)CCCCCCCC,11%,6%,5.2µM*,-1%,i,-4
COc1ccc(-c2ccc(F)cc2)cc1C1C2C=CCC(C)C2C(=O)N1Cc1ccccc1 (configuration not stated),x,x,x,x,x,-22
Cc1nc(SCC(=O)NCc2ccco2)[nH]c(=O)c1C,23µM*,5%,i,u,u,7
CCc1ccccc1NC(=O)Cn1cc(S(=O)(=O)N2CCCC2)c(S(=O)(=O)N2CCCC2)c1,x,x,i,x,i,x
O=c1c2cc(NC(=S)N3CCCCC3)ccc2nc2n1CCCCC2,7%,5%,i,-22%,i,-2
Cc1ccc2nc(C)c(C(=O)NN=C3CCN(C)CC3)n2c1,u,1%,i,21µM*,i,16
CC(C)(C)c1ccc(-c2conc2N)cc1,18µM*,-2%,i,u,i,8
COc1ccc(-c2csc3nc[nH]c(=O)c23)cc1OC,5%,2%,i,7%,i,1
Cc1ccc(-c2ccc(/C=N\NC(=O)c3cc4c(ccc5ccccc54)o3)o2)cc1[N+](=O)[O-],7.3µM*,-2%,u,12%,u,-1
O=C(N/N=C/c1ccccn1)c1ccc(Cl)cc1,u,-1%,i,4.1µM*,i,-3
O=C(c1ccco1)N1CCN(C(=O)c2cc3sccc3n2Cc2ccccc2)CC1,-6%,-4%,u,-2%,2.1µM*,9
COc1cccc(-c2cc(C(F)(F)F)n3ncc(S(=O)(=O)c4ccccc4)c3n2)c1,7.3µM*,498%,i,8.2µM*,i,-7
CC(=O)/C=C/c1ccccc1Oc1c(F)c(F)nc(F)c1F,23µM*,-1%,u,18µM*,i,26
O=C(Nc1nc(-c2ccco2)c(-c2ccco2)s1)c1cnccn1,7%,-2%,i,5%,2.1µM*,-14
O=C(NCc1ccccc1)C(c1ccco1)N(C(=O)c1csnn1)c1ccccc1 (configuration not stated),-26%,3%,i,-5%,i,-9
Cn1c(SCC(=O)NCc2ccccc2)nc2ccccc21,14%,-1%,i,-4%,15µM*,-6
Cc1ccccc1NC(=O)c1c(NC(=O)c2ccco2)sc2c1CCC(C(C)(C)C)C2 (configuration not stated),x,x,i,x,i,x
Cc1cccc(NC(=S)NC2CCCCCC2)c1C,11%,-1%,i,0%,18µM*,-18
C[C@@H]1COC(=O)[C@H](CC(=O)OC(C)(C)C)C/C=C\C[C@@H](CC(=O)N[C@H](CO)Cc2ccccc2)C(=O)N1,u,-2%,i,-2%,u,-3
SMILES,MCF10A rerep,ASM inhibitor,KB-3-1 tox,SW480 rerep,KB-V1 MDR tox,Giardia kill
c1ccc(-c2nc(NCC3CCCO3)c3oc4ccccc4c3n2)cc1 (configuration not stated),u,-16%,i,-4%,3.7µM*,-10
Cc1ccc(-c2c(C#N)c(N)nc3c2CCCCCC3)o1,-1%,49%,i,7%,u,5
CN(C)c1nc(N/N=C/c2ccccc2O)nc(Nc2ccc(F)cc2)n1,10µM*,-13%,u,5.8µM*,u,6
Cc1cc(C)cc(NC(=O)CSc2nnnn2-c2cccnc2)c1,10%,1%,i,-15%,u,-11
CCCCCCCNC1=CC(=O)CC(c2ccccc2)C1 (configuration not stated),18µM*,-3%,7.3µM*,u,u,-1
Cc1c(Cl)sn(-c2ccc(Cl)cc2)c1=O,3.3µM*,1%,16µM*,1.8µM*,u,-3
Cc1ccc(NC(=S)N/N=C/c2c(C)nn(-c3ccccc3)c2N2CCCC2)cc1,u,0%,i,14%,i,-7
CCOC(=O)N1CCN(S(=O)(=O)c2ccc(C(=O)NNc3nc4c(C)cc(C)cc4s3)cc2)CC1,u,-16%,u,5.8µM*,u,-14
C[n+]1c(/C=C/c2ccc(F)cc2)ccc2ccccc21,x,x,u,x,i,x
O=C(Nc1nc(-c2cccs2)cs1)c1ccc([N+](=O)[O-])o1,2.9µM*,-1%,6.5µM*,7.3µM*,21µM*,-82*
C/C(=N/Nc1nc(C)cc(-c2ccccc2)n1)c1ccco1,0%,-4%,i,12%,16µM*,-8
COc1ccc(N2CCN(C(=O)Cc3ccc(Br)cc3)CC2)cc1,8%,-4%,i,-8%,21µM*,-11
CCN(CC)CCN1C(=O)c2ccccc2NC1c1ccc(OC)c(COc2ccc(NC(C)=O)cc2)c1 (configuration not stated),x,x,i,x,u,15
Cn1c2ccccc2c(=O)c2ccc(Cl)cc21,x,x,u,x,13µM*,x
Cc1cc(C)n(CC(O)COc2ccc(Cl)cc2)n1 (configuration not stated),u,7%,i,3%,i,-10
